PubChem BioAssay AID1159580 (chemical genetic matrix, 2015)
Where “and” joins values, the source holds several entries; their conditions need not be identical. Equal values may be shown once. The whole screen tested about 5,500 compounds, of which about 2,000 (36%) were called active. Roughly 18% stayed inconclusive and do not appear here. No stated cut-off is given here; in the data, active means normalized growth mostly below about 0.91 (no sharp cut-off); inconclusive means no clear call, values can overlap the other calls; inactive means mostly above about 0.92. This is one part of the list.

Experiment: chemical genetic growth profiling, strain panel (AID 1159580);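 further: tested at 20 µM; growth read once vehicle control cultures reached saturation at 30 °C; 1 = growth at the plate median or of vehicle wells; lower values mean less growth of the strain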
Settings: S. cerevisiae deletion strains, growth OD

Measured: normalized growth

O=C(O)C(O)C(O)C(=O)O (configuration not stated)
inactive: locus YAL013W, strain DEP1, active compounds read low 0.974 | locus YAL021C, strain ccr4, active compounds read low 1 | locus YAL026C, strain drs2, active compounds read low 0.999 | locus YAL030W, strain snc1, active compounds read low 1 | locus YBL061C, strain skt5, active compounds read low 0.989 | locus YBR009C, strain hhf1, active compounds read low 0.99 | locus YBR021W, strain FUR4, active compounds read low 1.02 | locus YBR023C, strain chs3, active compounds read low 0.989 | locus YBR171W, strain sec66, active compounds read low 0.986 | locus YBR229C, strain ROT2, active compounds read low 0.952 | locus YBR231C, strain swc5, active compounds read low 0.996 | locus YBR279W, strain paf1, active compounds read low 0.985 | locus YCL011C, strain gbp2, active compounds read low 0.988 | locus YCL016C, strain dcc1, active compounds read low 0.994 | locus YCL029C, strain bik1, active compounds read low 0.985 | locus YCL061C, strain MRC1, active compounds read low 0.997 | locus YCL069W, strain vba3, active compounds read low 0.982 | locus YCR088W, strain abp1, active compounds read low 0.992 | locus YDL005C, strain med2, active compounds read low 0.984 | locus YDL035C, strain GPR1, active compounds read low 0.996 | locus YDL040C, strain nat1, active compounds read low 1.01 | locus YDL074C, strain BRE1, active compounds read low 0.976 | locus YDL101C, strain DUN1, active compounds read low 0.958 | locus YDL134C, strain PPH21, active compounds read low 0.986 | locus YDL185W, strain tfp1, active compounds read low 0.966 | locus YDL192W, strain arf1, active compounds read low 0.985 | locus YDR001C, strain nth1, active compounds read low 0.996 | locus YDR069C, strain doa4, active compounds read low 0.99 | locus YDR101C, strain arx1, active compounds read low 0.994 | locus YDR137W, strain rgp1, active compounds read low 0.984 | locus YDR150W, strain NUM1, active compounds read low 0.979 | locus YDR159W, strain sac3, active compounds read low 0.975 | locus YDR162C, strain NBP2, active compounds read low 0.95 | locus YDR195W, strain ref2 0.978 | locus YDR297W, strain sur2, active compounds read low 0.99 | locus YDR318W, strain mcm21, active compounds read low 0.999 | locus YDR334W, strain swr1, active compounds read low 0.992 | locus YDR335W, strain msn5, active compounds read low 0.992 | locus YDR388W, active compounds read low 0.99 | locus YDR392W, strain spt3, active compounds read low 1 | locus YDR502C, strain sam2, active compounds read low 0.991 | locus YEL003W, strain gim4, active compounds read low 0.998 | locus YEL037C, strain rad23, active compounds read low 1 | locus YEL061C, strain CIN8 (second series), active compounds read low 1 | locus YEL061C, strain CIN8, active compounds read low 0.984 | locus YER015W, strain faa2, active compounds read low 0.992 | locus YER016W, strain bim1, active compounds read low 1 | locus YER110C, active compounds read low 0.982 | locus YER111C, strain swi4, active compounds read low 0.988 | locus YER155C, strain BEM2 (second series), active compounds read low 0.991 | locus YER155C, strain BEM2, active compounds read low 0.992 | locus YER167W, strain BCK2, active compounds read low 0.989 | locus YFR010W, strain ubp6, active compounds read low 1 | locus YGL078C, strain dbp3, active compounds read low 0.99 | locus YGL086W, strain mad1, active compounds read low 1 | locus YGL167C, strain pmr1, active compounds read low 1.02 | locus YGL173C, strain kem1, active compounds read low 0.974 | locus YGL227W, strain vid30, active compounds read low 0.997 | locus YGL240W, strain doc1, active compounds read low 0.991 | locus YGL248W, strain PDE1, active compounds read low 0.98 | locus YGL253W, strain hxk2, active compounds read low 0.994 | locus YGR078C, strain PAC10, active compounds read low 0.99 | locus YGR135W, strain pre9, active compounds read low 0.978 | locus YGR229C, strain SMI1, active compounds read low 0.995 | locus YGR252W, strain gcn5, active compounds read low 1.03 | locus YHR013C, strain ard1, active compounds read low 0.987 | locus YHR027C, strain rpn1, active compounds read low 0.987 | locus YHR030C, strain SLT2, active compounds read low 0.997 and 0.963 | locus YHR079C, strain IRE1 (second series), active compounds read low 0.996 | locus YHR079C, strain IRE1, active compounds read low 0.976 | locus YHR094C, strain hxt1, active compounds read low 0.987 | locus YHR129C, strain ARP1, active compounds read low 0.993 | locus YHR142W, strain chs7, active compounds read low 0.983 | locus YHR200W, strain rpn10, active compounds read low 0.99 | locus YIL066C, strain RNR3, active compounds read low 0.996 | locus YIL073C, strain SPO22, active compounds read low 1.01 | locus YIL125W, strain kgd1, active compounds read low 0.995 | locus YIR030C, strain dcg1, active compounds read low 0.989 | locus YJL092W, strain hpr5, active compounds read low 1 | locus YJL095W, strain BCK1 (second series), active compounds read low 1 | locus YJL095W, strain BCK1, active compounds read low 1 and 0.963 | locus YJL115W, strain asf1, active compounds read low 0.997 | locus YJL129C, strain trk1, active compounds read low 0.98 | locus YJL134W, strain LCB3, active compounds read low 0.982 | locus YJL154C, strain vps35, active compounds read low 0.988 | locus YJL164C, strain tpk1, active compounds read low 1.01 | locus YJL166W, strain qcr8, active compounds read low 0.989 | locus YJL168C, strain set2, active compounds read low 0.996 | locus YJL187C, strain SWE1 (second series), active compounds read low 0.98 | locus YJL187C, strain SWE1, active compounds read low 1 | locus YJR043C, strain POL32, active compounds read low 1.03 | locus YJR066W, strain TOR1, active compounds read low 0.943
